Laboratory results as given in publication PMC8384837, “Expanding the binding specificity for RNA recognition by a PUF domain”.

Target: PUM1 PUF domain R3-LFS (Homo sapiens, UniProt Q14671 828-1176, C935L;R936F;Q939S)
Assay: yeast three-hybrid, YBZ-1, SC-Leu-His + 0.5 mM 3-AT, 4 days
Details: tags: N-Gal4 AD-HA kept; label: inside an RPR1-promoter hybrid RNA with tandem MS2 sites; ssRNA
Method in brief: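 The interaction score is the log change in how often each variant appears, from input to selection. Frequencies came from PCR-amplified, Illumina-sequenced repeat regions of Pumilio-1 PUF domain libraries grown in strain YBZ-1 (LexA–MS2 coat fusion, HIS3 reporter) alongside matching RNA elements. Input plates were SC-Leu and selection plates were SC-Leu-His + 0.5 mM 3-AT, each for four days, and the log2 calculation used a pseudocount of 1 where a variant was absent.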

Row | Sequence | binding signal
1 | GGCUAGAACUAGUGGAUCCCCCGGCGCCCGGCGGCUCGAGCCCGGGUAAGUGUAAGUAGUCUGCAUGCCGCCGGGCGCCAUGCCUGCAGGUCGACUCUAGAAAACAUG | 6.56 log2 enrichment (interaction score)
2 | GGCUAGAACUAGUGGAUCCCCCGGCGCCCGGCGGCUCGAGCCCGGGUAAGUGUAAAUAGUCUGCAUGCCGCCGGGCGCCAUGCCUGCAGGUCGACUCUAGAAAACAUG | 3.98 log2 enrichment (interaction score)
3 | GGCUAGAACUAGUGGAUCCCCCGGCGCCCGGCGGCUCGAGCCCGGGUAAGUGUAAUUAGUCUGCAUGCCGCCGGGCGCCAUGCCUGCAGGUCGACUCUAGAAAACAUG | 4.38 log2 enrichment (interaction score)
